Measured values from article PMC7862700, “An all-to-all approach to the identification of sequence-specific readers for epigenetic DNA modifications on cytosine”.

Experiments:
Experiment in all cases: DAPPL (digital affinity profiling via proximity ligation, sequencing); 10 mM Tris-HCl pH 7.5, 50 mM NaCl, 1 mM DTT, 4% glycerol, room temperature, 30 min; GST-TFs on glutathione beads, 16-mer random dsDNA library, 0.1% formaldehyde crosslink after washing; high values mean tight binding
FEV = target: T1, FEV (Homo sapiens, UniProt Q99581 1-238); settings: protein: recombinant; tags: N-terminal GST; dsDNA, one strand shown
T1 sequence: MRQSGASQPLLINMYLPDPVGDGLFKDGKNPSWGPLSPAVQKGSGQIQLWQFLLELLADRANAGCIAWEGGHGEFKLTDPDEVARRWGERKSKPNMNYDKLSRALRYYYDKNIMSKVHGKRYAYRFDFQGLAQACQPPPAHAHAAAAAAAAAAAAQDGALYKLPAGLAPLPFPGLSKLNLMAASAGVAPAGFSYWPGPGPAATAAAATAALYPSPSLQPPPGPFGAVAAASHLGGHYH
Summary of the method: (§1)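 Human transcription factors fused to GST were expressed in yeast, captured on glutathione beads, given DNA barcodes and pooled with a GST-only negative control. Pools were incubated with 200 nmole of a 16-mer random double-stranded DNA library in Tris/NaCl/DTT/glycerol buffer at room temperature for 30 min. They were then washed, crosslinked with 0.1% formaldehyde, proximity-ligated (BsaI/T4 ligase, 1 h, 37 °C), PCR-amplified and sequenced on an Illumina NextSeq500. Binding signal is each 6-mer's read frequency for a factor divided by its frequency for the GST control.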

ETV5 = ETV5 (Homo sapiens, UniProt P41161 1-510); settings: protein: recombinant; tags: N-terminal GST; dsDNA, one strand shown
Summary of the method: as §1

HSF1 = HSF1 (Homo sapiens, UniProt Q00613 1-529); settings: protein: recombinant; tags: N-terminal GST; chain copies: 3; dsDNA, one strand shown
Summary of the method: as §1

SPIC = target: T2, SPIC (Homo sapiens, UniProt Q8N5J4 1-248); settings: protein: recombinant; tags: N-terminal GST; dsDNA, one strand shown
T2 sequence: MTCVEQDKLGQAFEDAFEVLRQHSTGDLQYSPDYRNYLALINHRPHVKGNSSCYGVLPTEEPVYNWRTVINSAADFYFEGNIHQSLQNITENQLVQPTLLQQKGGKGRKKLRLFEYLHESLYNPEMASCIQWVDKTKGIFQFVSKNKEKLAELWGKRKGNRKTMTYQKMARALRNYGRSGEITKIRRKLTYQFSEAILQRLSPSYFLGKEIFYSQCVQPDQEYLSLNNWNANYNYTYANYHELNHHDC
Summary of the method: as §1

ELF4 = ELF4 (Homo sapiens, UniProt Q99607 1-663); settings: protein: recombinant; tags: N-terminal GST; dsDNA, one strand shown
Summary of the method: as §1

ELK4 = target: T3, ELK4 (Homo sapiens, UniProt P28324-2 1-405); settings: protein: recombinant; tags: N-terminal GST; dsDNA, one strand shown
T3 sequence: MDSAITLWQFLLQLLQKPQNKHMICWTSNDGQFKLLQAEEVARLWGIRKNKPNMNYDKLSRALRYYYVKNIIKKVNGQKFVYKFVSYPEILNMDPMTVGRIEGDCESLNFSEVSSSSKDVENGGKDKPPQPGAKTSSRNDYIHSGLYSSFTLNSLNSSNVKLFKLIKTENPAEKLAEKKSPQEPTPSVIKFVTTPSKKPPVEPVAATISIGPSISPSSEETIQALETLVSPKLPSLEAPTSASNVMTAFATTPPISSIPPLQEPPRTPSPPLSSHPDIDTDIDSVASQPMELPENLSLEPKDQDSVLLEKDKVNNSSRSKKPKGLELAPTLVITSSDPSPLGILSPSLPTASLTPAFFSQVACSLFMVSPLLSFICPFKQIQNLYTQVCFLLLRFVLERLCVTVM
Summary of the method: as §1

ETV2 = target: T4, ETV2 (Homo sapiens, UniProt O00321 1-342); settings: protein: recombinant; tags: N-terminal GST; dsDNA, one strand shown
T4 sequence: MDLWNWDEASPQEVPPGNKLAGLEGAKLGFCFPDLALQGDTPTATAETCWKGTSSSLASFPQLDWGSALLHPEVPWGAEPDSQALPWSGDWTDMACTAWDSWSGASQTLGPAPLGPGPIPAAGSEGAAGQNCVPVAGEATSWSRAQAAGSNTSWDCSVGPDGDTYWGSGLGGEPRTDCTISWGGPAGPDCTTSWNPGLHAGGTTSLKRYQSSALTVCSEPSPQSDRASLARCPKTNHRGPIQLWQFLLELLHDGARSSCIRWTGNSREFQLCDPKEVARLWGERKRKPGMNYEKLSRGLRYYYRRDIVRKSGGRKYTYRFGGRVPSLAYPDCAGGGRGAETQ
Summary of the method: as §1

ELF3 = target: T5, ELF3 (Homo sapiens, UniProt P78545 1-371); settings: protein: recombinant; tags: N-terminal GST; dsDNA, one strand shown
T5 sequence: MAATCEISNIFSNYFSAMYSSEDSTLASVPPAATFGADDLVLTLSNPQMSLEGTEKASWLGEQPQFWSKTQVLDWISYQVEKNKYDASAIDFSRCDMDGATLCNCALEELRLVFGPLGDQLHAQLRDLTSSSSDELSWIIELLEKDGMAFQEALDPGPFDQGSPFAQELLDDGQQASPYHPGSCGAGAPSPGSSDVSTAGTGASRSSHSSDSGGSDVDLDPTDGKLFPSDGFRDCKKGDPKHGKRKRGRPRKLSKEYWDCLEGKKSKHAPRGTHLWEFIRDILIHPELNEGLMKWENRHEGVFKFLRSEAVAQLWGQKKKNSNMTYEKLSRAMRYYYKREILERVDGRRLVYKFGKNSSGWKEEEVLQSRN
Summary of the method: as §1

CRX = CRX (Homo sapiens, UniProt O43186 1-299); settings: protein: recombinant; tags: N-terminal GST; dsDNA, one strand shown
Summary of the method: as §1

ETV1 = ETV1 (Homo sapiens, UniProt P50549 1-477); settings: protein: recombinant; tags: N-terminal GST; dsDNA, one strand shown
Summary of the method: as §1

ERF = target: T6, ERF (Homo sapiens, UniProt P50548 1-548); settings: protein: recombinant; tags: N-terminal GST; dsDNA, one strand shown
T6 sequence: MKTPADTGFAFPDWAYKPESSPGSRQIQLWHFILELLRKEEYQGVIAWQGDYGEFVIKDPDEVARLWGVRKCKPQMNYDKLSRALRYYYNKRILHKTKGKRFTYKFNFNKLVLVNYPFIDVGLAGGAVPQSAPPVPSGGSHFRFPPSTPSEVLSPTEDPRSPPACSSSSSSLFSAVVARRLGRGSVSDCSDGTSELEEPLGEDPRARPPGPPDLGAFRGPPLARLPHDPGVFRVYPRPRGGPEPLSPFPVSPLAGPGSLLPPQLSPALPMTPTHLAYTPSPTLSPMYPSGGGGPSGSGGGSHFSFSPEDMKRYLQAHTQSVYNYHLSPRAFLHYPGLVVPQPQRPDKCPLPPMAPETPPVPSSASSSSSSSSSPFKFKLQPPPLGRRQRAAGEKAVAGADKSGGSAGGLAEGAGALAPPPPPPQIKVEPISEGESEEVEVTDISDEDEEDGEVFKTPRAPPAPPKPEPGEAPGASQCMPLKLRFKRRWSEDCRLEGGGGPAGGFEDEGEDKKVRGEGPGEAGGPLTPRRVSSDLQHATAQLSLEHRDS
Summary of the method: as §1

ETV3L = target: T7, ETV3L (Homo sapiens, UniProt Q6ZN32 1-361); settings: protein: recombinant; tags: N-terminal GST; dsDNA, one strand shown
T7 sequence: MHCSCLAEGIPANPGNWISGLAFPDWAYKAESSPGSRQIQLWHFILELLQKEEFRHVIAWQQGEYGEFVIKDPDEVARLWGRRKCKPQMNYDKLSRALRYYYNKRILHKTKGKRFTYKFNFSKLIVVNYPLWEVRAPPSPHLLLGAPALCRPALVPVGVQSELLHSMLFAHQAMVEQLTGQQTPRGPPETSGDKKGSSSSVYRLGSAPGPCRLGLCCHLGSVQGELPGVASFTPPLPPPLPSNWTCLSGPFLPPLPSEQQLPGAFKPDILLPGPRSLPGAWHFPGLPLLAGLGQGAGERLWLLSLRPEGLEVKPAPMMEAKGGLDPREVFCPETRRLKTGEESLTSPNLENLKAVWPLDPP
Summary of the method: as §1

ETS2 = target: T8, ETS2 (Homo sapiens, UniProt P15036 1-469); settings: protein: recombinant; tags: N-terminal GST; dsDNA, one strand shown
T8 sequence: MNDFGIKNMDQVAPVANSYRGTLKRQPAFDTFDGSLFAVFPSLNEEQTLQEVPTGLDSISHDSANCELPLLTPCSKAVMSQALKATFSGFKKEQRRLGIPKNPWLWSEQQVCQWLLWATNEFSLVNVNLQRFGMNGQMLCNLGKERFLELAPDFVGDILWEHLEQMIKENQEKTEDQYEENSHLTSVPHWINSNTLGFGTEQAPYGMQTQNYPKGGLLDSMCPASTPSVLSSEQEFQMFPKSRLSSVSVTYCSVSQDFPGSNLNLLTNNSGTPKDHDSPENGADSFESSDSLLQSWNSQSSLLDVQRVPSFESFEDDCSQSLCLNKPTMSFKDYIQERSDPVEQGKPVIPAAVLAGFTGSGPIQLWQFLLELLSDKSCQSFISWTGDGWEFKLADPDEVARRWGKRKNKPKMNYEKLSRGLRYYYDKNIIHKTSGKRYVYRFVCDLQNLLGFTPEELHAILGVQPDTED
Summary of the method: as §1

SPDEF = target: T9, SPDEF (Homo sapiens, UniProt O95238 1-335); settings: protein: recombinant; tags: N-terminal GST; dsDNA, one strand shown
T9 sequence: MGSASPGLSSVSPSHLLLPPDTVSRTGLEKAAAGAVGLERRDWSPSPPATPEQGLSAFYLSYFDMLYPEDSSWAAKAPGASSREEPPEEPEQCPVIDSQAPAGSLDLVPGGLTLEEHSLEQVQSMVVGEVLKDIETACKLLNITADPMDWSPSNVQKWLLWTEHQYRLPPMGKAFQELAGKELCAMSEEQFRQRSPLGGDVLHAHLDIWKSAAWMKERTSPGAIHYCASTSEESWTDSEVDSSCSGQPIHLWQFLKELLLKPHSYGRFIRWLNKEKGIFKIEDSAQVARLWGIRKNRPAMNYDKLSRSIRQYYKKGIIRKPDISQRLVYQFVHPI
Summary of the method: as §1

ETV7 = target: T10, ETV7 (Homo sapiens, UniProt Q9Y603 1-341); settings: protein: recombinant; tags: N-terminal GST; dsDNA, one strand shown
T10 sequence: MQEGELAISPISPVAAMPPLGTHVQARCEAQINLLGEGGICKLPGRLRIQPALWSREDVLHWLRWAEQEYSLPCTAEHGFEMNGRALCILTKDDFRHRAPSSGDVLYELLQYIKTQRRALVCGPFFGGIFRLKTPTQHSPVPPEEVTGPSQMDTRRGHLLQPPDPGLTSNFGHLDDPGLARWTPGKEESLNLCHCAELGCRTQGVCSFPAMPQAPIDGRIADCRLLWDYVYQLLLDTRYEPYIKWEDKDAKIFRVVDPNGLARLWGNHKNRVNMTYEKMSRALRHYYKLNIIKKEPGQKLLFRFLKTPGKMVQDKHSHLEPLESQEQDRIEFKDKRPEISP
Summary of the method: as §1

ELF5 = target: T11, ELF5 (Homo sapiens, UniProt Q9UKW6-2 1-255); settings: protein: recombinant; tags: N-terminal GST; dsDNA, one strand shown
T11 sequence: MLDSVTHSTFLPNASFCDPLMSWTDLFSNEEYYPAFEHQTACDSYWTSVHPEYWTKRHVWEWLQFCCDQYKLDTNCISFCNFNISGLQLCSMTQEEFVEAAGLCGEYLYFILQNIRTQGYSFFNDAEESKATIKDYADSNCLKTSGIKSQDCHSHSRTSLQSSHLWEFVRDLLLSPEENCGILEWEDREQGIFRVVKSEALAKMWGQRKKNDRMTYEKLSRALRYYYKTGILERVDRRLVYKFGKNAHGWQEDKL
Summary of the method: as §1

ETV3 = target: T12, ETV3 (Homo sapiens, UniProt P41162-2 1-143); settings: protein: recombinant; tags: N-terminal GST; dsDNA, one strand shown
T12 sequence: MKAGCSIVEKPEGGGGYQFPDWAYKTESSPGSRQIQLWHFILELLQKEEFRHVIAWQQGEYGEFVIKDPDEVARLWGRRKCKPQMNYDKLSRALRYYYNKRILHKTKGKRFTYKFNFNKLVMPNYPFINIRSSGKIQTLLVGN
Summary of the method: as §1

ETV6 = ETV6 (Homo sapiens, UniProt P41212 1-452); settings: protein: recombinant; tags: N-terminal GST; dsDNA, one strand shown
Summary of the method: as §1

Chain of HSF1 (Q00613 whole entry): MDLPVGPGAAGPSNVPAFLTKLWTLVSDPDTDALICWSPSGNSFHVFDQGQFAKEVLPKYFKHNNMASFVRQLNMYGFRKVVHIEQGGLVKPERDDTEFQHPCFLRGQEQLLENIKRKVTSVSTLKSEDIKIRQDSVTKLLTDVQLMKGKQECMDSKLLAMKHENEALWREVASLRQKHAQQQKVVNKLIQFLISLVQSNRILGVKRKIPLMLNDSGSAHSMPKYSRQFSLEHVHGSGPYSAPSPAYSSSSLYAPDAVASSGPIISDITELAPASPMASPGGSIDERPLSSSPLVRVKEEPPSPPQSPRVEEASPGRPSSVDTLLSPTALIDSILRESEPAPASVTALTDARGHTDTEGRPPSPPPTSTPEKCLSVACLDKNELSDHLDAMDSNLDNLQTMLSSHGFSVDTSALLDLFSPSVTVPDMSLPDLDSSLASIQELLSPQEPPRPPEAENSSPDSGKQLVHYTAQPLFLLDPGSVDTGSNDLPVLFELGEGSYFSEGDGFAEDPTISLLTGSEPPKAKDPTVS
Chain of ETV6 (P41212 whole entry): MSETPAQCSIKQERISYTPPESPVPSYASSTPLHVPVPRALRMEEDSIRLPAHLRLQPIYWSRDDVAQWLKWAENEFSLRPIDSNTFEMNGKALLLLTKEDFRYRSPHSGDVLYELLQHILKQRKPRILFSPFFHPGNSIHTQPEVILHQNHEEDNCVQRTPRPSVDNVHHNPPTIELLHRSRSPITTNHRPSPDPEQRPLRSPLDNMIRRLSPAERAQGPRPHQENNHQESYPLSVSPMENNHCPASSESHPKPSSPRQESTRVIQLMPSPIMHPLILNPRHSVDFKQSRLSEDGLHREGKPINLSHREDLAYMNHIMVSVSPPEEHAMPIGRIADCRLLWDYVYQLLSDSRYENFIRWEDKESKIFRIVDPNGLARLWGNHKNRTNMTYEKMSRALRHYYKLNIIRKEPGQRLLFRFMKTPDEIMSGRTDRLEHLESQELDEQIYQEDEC
Chain of CRX (O43186 whole entry): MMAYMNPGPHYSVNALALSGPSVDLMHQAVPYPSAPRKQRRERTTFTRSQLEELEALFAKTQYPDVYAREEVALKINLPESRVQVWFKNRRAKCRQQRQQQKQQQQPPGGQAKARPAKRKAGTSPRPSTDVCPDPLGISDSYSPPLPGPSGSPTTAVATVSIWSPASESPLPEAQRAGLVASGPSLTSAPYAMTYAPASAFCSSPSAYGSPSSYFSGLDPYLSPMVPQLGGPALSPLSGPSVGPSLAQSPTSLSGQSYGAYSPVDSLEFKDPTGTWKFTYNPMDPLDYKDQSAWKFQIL
Chain of ETV1 (P50549 whole entry): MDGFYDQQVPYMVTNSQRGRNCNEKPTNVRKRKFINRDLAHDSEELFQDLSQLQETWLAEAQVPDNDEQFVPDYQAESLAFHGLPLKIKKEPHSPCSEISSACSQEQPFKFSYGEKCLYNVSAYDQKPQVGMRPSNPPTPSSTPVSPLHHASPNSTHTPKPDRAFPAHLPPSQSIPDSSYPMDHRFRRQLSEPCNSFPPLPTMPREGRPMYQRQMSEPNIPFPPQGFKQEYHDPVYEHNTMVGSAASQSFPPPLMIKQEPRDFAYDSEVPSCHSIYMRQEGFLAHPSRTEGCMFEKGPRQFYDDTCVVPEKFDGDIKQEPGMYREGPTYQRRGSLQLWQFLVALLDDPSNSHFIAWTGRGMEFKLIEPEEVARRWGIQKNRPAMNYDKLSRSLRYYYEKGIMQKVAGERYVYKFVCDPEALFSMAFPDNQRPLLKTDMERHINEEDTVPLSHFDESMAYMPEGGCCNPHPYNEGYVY
Chain of ETV5 (P41161 whole entry): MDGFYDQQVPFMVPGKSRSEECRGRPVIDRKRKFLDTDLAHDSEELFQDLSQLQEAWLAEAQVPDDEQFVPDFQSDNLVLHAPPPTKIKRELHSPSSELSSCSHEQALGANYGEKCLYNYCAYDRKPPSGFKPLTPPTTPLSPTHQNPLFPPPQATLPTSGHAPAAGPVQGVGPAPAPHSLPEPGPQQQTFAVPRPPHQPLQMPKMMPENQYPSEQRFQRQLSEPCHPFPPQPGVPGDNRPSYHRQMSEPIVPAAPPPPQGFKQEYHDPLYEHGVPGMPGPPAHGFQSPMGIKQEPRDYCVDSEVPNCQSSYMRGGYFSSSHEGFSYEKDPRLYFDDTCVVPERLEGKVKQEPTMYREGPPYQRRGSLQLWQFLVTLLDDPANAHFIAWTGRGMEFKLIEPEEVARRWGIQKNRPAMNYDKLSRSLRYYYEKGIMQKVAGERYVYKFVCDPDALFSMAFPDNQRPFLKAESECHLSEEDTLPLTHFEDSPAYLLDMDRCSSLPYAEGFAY
Chain of ELF4 (Q99607 whole entry): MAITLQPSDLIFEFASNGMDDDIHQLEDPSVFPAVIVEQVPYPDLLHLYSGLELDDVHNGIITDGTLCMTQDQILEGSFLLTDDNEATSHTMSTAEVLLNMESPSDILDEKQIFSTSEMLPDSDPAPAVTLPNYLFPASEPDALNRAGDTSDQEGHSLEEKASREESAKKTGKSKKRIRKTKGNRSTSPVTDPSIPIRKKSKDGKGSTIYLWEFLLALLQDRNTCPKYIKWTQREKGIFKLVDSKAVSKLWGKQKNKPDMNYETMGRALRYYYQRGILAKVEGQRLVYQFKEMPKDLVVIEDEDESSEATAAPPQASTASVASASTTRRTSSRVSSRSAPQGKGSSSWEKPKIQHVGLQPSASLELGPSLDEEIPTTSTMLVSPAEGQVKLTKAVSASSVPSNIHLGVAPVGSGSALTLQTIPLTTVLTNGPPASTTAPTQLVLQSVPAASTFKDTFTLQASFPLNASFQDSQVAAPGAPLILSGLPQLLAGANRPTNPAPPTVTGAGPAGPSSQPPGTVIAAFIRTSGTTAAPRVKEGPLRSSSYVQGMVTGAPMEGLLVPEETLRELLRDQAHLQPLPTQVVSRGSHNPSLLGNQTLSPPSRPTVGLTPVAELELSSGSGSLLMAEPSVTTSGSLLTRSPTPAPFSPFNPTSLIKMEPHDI

CTATGG
binding signal (FEV): 1.15 fold enrichment (6-mer frequency, TF over GST control) | binding signal (ETV5): 1.23 fold enrichment (6-mer frequency, TF over GST control) | binding signal (HSF1): 1.17 fold enrichment (6-mer frequency, TF over GST control) | binding signal (SPIC): 1.14 fold enrichment (6-mer frequency, TF over GST control) | binding signal (ELF4): 1.15 fold enrichment (6-mer frequency, TF over GST control) | binding signal (ELK4): 1.24 fold enrichment (6-mer frequency, TF over GST control) | binding signal (ETV2): 1.28 fold enrichment (6-mer frequency, TF over GST control) | binding signal (ELF3): 1.25 fold enrichment (6-mer frequency, TF over GST control) | binding signal (CRX): 1.11 fold enrichment (6-mer frequency, TF over GST control) | binding signal (ETV1): 1.18 fold enrichment (6-mer frequency, TF over GST control) | binding signal (ERF): 1.11 fold enrichment (6-mer frequency, TF over GST control) | binding signal (ETV3L): 1.16 fold enrichment (6-mer frequency, TF over GST control) | binding signal (ETS2): 1.16 fold enrichment (6-mer frequency, TF over GST control) | binding signal (SPDEF): 1.29 fold enrichment (6-mer frequency, TF over GST control) | binding signal (ETV7): 1.39 fold enrichment (6-mer frequency, TF over GST control) | binding signal (ELF5): 1.09 fold enrichment (6-mer frequency, TF over GST control) | binding signal (ETV3): 1.29 fold enrichment (6-mer frequency, TF over GST control) | binding signal (ETV6): 1.09 fold enrichment (6-mer frequency, TF over GST control)
